{"source": "PubChem BioAssay AID504401", "about": "(The Scripps Research Institute Molecular Screening Center, 2011)", "test_system": "Imidazoline I2", "test": "CYP450 and receptor off-target profile – biochemical, Ricerca HitProfilingScreen, selectivity assay for GPR7 antagonist project, late-stage follow-up (AID 504401)", "settings": "Ricerca radioligand binding and CYP450 panel, central, at 10 µM, active compounds read high", "note": "Values without a mark were called inactive. How the calls were made is not given here."}
{"smiles": "COc1ccc(Oc2c(Cl)cnn(-c3cc(C)cc(C)c3)c2=O)cc1", "values": [{"measurement": "inhibition", "value": 22, "unit": "%"}]}
